7 molecules from PubChem BioAssay (NCI) can be followed below.

“And” between values parts separate entries of the source, which are not always exact repeats. Equal entries are not always repeated. About 83,000 compounds went through this panel and 20% of them were active in at least one assay; those are over-represented in the sample as a whole.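 Activity criterion: percent growth below 10, measured after cells in 96-well plates were exposed to a single compound concentration for 48 hours.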 Unmarked numbers belong to inactive results. The source made the active and inactive calls.

What all share (assay): NCI-60 one-dose screen, 48 h (100 = growth as untreated, 0 = no growth, -100 = all killed)
Test [1] concerns NCI-H23 lung.
The test system of test [2] is NCI-H226 lung.
For test [3], the system named is NCI-H322M lung.
Test [4] has as its system HOP-62 NSCLC.
In test [5] the test system is NCI-H460 lung.
The test system of test [6] is HOP-92 NSCLC.
Test [7] relates to NCI-H522 lung.
For test [8], the system named is A549/ATCC NSCLC.
Test [9] deals with 786-0 renal.
The subject of test [10] is COLO 205 colon.
Test [11] deals with DU-145 prostate.
In test [12] the test system is K-562 leukemia. Conditions: 10 µM unless noted.
The subject of test [13] is MALME-3M melanoma.
For test [14], the system named is MDA-MB-231 breast.
In test [15] the test system is RXF 393 renal.
The subject of test [16] is SF-268 CNS.
In test [17] the test system is SF-295 CNS.
The subject of test [18] is SF-539 CNS.
The test system of test [19] is UACC-257 melanoma.

`COc1ccc([C@H]2C(C(=O)c3ccc(Cl)cc3)C3(N[C@@H]2c2ccccc2)C(=O)Nc2ccccc23)cc1` (stereo not given in full): the growth in test [1] (10 µM unless noted) is 21.2%; in test [2] (10 µM unless noted), 24.9%; in [3] (10 µM unless noted), 54.5%; in [4] (10 µM unless noted), 51%; in test [5] (10 µM unless noted), 18.3%; in test [6] (10 µM unless noted), 23%. Also, the growth in test [7] (10 µM unless noted) is 29.5%; in test [8] (10 µM unless noted), 31%; in test [9] (10 µM unless noted), 28.4%; in test [10] (10 µM unless noted), -6.01% (active); in [11] (10 µM unless noted) it was 52%; in [12], 18.8%. In addition, the growth was 32.2% in test [13] (10 µM unless noted); 25.8% in test [14] (10 µM unless noted); 15.8% in test [15] (10 µM unless noted); 37.3% in [16] (10 µM unless noted); 15.2% in test [17] (10 µM unless noted); 34.5% in test [18] (10 µM unless noted). The growth in test [19] (10 µM unless noted) is 44%.
As for `CC1=C(C(=O)OCc2ccccc2)C(c2ccc(N(C)C)cc2)n2c(nc3ccccc32)N1` (stereo not given), the growth in test [1] (10 µM unless noted) was 90.8%; in test [2] (10 µM unless noted) it was 70.1%; in test [3] (10 µM unless noted) it was 101%; in test [4] (10 µM unless noted), 83.6%; in [5] (10 µM unless noted), 99.8%; in [6] (10 µM unless noted), 73.5%. In addition, the growth was 8.11% (active) in test [7] (10 µM unless noted); 94.9% in test [8] (10 µM unless noted); 90.6% in test [9] (10 µM unless noted); 110% in test [10] (10 µM unless noted); 99.6% in test [11] (10 µM unless noted); 58% in test [12]. Besides, the growth in test [13] (10 µM unless noted) is 75.9%; in test [14] (10 µM unless noted), 91.6%; in [15] (10 µM unless noted) it was 74.6%; in test [16] (10 µM unless noted), 81.7%; in test [17] (10 µM unless noted) it was 57.3%; in test [18] (10 µM unless noted), 86.4%. In addition, the growth in [19] (10 µM unless noted) was 85.7%.
On to `COc1cc(/C=C/C(=O)c2cnn(-c3cc(=O)[nH]c4ccc(Cl)cc34)c2C)cc(OC)c1OC`, for which the growth in [1] (10 µM unless noted) was -55.9% (active); in test [2] (10 µM unless noted), -24.2% (active); in test [3] (10 µM unless noted), 7.2% (active); in [4] (10 µM unless noted), -68.3% (active); in [5] (10 µM unless noted), -39.1% (active); in test [6] (10 µM unless noted), -11.9% (active). Also, the growth was -62.9% (active) in test [7] (10 µM unless noted); -17.1% (active) in [8] (10 µM unless noted); -43.9% (active) in test [9] (10 µM unless noted); -67.7% (active) in test [10] (10 µM unless noted); -72.8% (active) in test [11] (10 µM unless noted); -12.4% (active) in test [12]. Also, the growth is -20.4% (active) in [13] (10 µM unless noted); -5.1% (active) in [14] (10 µM unless noted); -84.1% (active) in test [15] (10 µM unless noted); -23.8% (active) in test [16] (10 µM unless noted); -71.5% (active) in [17] (10 µM unless noted); -69.3% (active) in test [18] (10 µM unless noted). The growth in test [19] (10 µM unless noted) is -33.8% (active).
On to `COc1ccc(N=Nc2c(N)nn3c(-c4ccc5c(c4)C=S=C5)ccnc23)cc1`, for which the growth is 27% in test [1] (10 µM unless noted); 22.8% in [2] (10 µM unless noted); 49.1% in test [3] (10 µM unless noted); 42.5% in [4] (10 µM unless noted); 35.3% in test [5] (10 µM unless noted); 4.83% (active) in test [6] (10 µM unless noted). Moreover, the growth in test [7] (10 µM unless noted) was -12.6% (active); in [8] (10 µM unless noted) it was 43%; in test [9] (10 µM unless noted) it was 55.7%; in [10] (10 µM unless noted), 54.8%; in test [11] (10 µM unless noted), 35.4%; in test [12] it was 15.4%. Besides, the growth in test [13] (10 µM unless noted) was 43.9%; in test [14] (10 µM unless noted), 25%; in [15] (10 µM unless noted), 12.2%; in [16] (10 µM unless noted), 67.7%; in test [17] (10 µM unless noted), 33.8%; in test [18] (10 µM unless noted), 22.6%. Also, in [19] (10 µM unless noted), the growth was 85.3%.
As to `CC/C(=C(\c1ccc(O)cc1)c1ccc(OCCNC)cc1)c1ccccc1`, the growth in test [1] (1 µM) was 98.9%; in [1] (10 µM), 96.5%; in [2] (1 µM), 85.9%; in [2] (10 µM) it was 74.7%; in test [3] (1 µM), 100%; in [3] (10 µM), 102%. Moreover, the growth in [4] (1 µM) was 97.8%; in test [4] (10 µM), 96.8%; in [5] (1 µM), 118%; in test [5] (10 µM), 69.2%; in [6] (1 µM) it was 80.2%; in test [6] (10 µM), 65.1%. The growth in [7] (1 µM) is 87.9%; in test [7] (10 µM) it was 93%; in test [8] (1 µM) it was 93.9%; in test [8] (10 µM) it was 88.2%; in test [9] (1 µM), 89.7%; in test [9] (10 µM), 76.7%. For the same molecule, the growth in test [10] (1 µM) is 116%; in [10] (10 µM), 91%; in test [11] (1 µM) it was 103%; in test [11] (10 µM), 83.6%; in [13] (1 µM), 88.6%; in test [13] (10 µM) it was 91%. The growth in [14] (1 µM) was 96.3%; in test [14] (10 µM) it was 82.5%; in test [15] (1 µM), 103%; in test [15] (10 µM), 82.4%; in test [16] (1 µM), 104%; in test [16] (10 µM), 79.8%. Also, the growth is 99.6% in test [17] (1 µM); 96.4% in test [17] (10 µM); 93.6% in [18] (1 µM); 85.2% in test [18] (10 µM); 95.3% in [19] (1 µM); 97.2% in test [19] (10 µM).
For `O=C1c2cccc3c(N4CCN(c5ccccc5)CC4)ccc(c23)C(=O)N1c1cccc(-c2nn(-c3ccccc3)cc2-c2nc3ccccc3s2)c1`, the growth in [1] (10 µM unless noted) was 88.5%; in test [2] (10 µM unless noted), 82%; in test [3] (10 µM unless noted), 97%; in [4] (10 µM unless noted), 110%; in test [5] (10 µM unless noted), 110%; in [6] (10 µM unless noted) it was 120%. For the same molecule, the growth in [7] (10 µM unless noted) is 108%; in test [8] (10 µM unless noted), 113%; in test [9] (10 µM unless noted) it was 102%; in test [10] (10 µM unless noted), 110%; in [11] (10 µM unless noted) it was 108%; in [12], 91.1%. Besides, the growth was 88.8% in test [13] (10 µM unless noted); 95.1% in [14] (10 µM unless noted); 106% in test [15] (10 µM unless noted); 101% in [16] (10 µM unless noted); 103% in test [17] (10 µM unless noted); 95.1% in test [18] (10 µM unless noted). Also, the growth in test [19] (10 µM unless noted) is 113%.
As to `CSc1ccc(OCc2nc3ccccc3n2-c2cccc(NS(C)(=O)=O)c2)cc1`, the growth in [1] (10 µM unless noted) is 92.3% and 81.1%; in test [2] (10 µM unless noted), 100% and 88.1%; in test [3] (10 µM unless noted), 106% and 105%; in test [4] (10 µM unless noted), 114% and 75.1%; in test [5] (10 µM unless noted), 114% and 73.3%; in test [6] (10 µM unless noted), 80.1% and 93.1%. Also, the growth in [7] (10 µM unless noted) was 105% and 96.7%; in test [8] (10 µM unless noted), 104% and 87.1%; in [9] (10 µM unless noted) it was 114% and 97.3%; in test [10] (10 µM unless noted) it was 120% and 91.4%; in [11] (10 µM unless noted), 103% and 67.1%; in test [12], 94.4% and 106%. Further, the growth is 95.3% and 84.1% in test [13] (10 µM unless noted); 118% and 57.3% in [14] (10 µM unless noted); 81.7% and 84.1% in test [15] (10 µM unless noted); 92.4% and 101% in test [16] (10 µM unless noted); 106% and 96.5% in test [17] (10 µM unless noted); 93.2% and 89.5% in [18] (10 µM unless noted). In addition, in test [19] (10 µM unless noted), the growth was 116% and 107%.
